Several values for one entry are separate records, joined by “and”; a condition that tells them apart may be missing. Equal entries are not always repeated. Results filed as inconclusive are left out. Where a call stands in place of a potency, no number is given. Activity calls are given as the source filed them. The call rests on the fitted dose curve; in most records, active means well fitted curve in the direction sought with a large enough effect; inconclusive means small, poorly fitted or top-dose-only effect, or another doubt; inactive means no such curve, though single readings can be large; an effect the other way counts as inactive or inconclusive.
Legend:
[1] = qHTS of pediatric cancer cell lines to identify multiple opportunities for drug repurposing: Confirmatory screen for control Hh wild type fibroblast cells (AID 1347121); further: nearly all actives have a fitted effect of over 70% in size
How it was run: (§1)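 Viability after 48 h compound treatment at 37C, 500-1,000 cells/well, read as ATP luminescence with CellTiter-Glo. Primary screens used 11-point (MIPE, 0.78 nM-46 µM) or 8-point (NPC, 0.59 nM-46 µM) final concentrations; follow-up screens used 11-point dilutions.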

[2] = qHTS of pediatric cancer cell lines to identify multiple opportunities for drug repurposing: Confirmatory screen for U-2 OS cells (AID 1347122); further: nearly all actives have a fitted effect of over 65% in size
How it was run: as §1

[3] = qHTS of pediatric cancer cell lines to identify multiple opportunities for drug repurposing: Confirmatory screen for OHS-50 cells (AID 1347128);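 further: compound exposure lasted 48 h at 37 degrees C; nearly all actives have a fitted effect of over 55% in size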
How it was run: as §1

[4] = qHTS of pediatric cancer cell lines to identify multiple opportunities for drug repurposing: Confirmatory screen for SK-N-SH cells (AID 1347129);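 further: cells exposed to compound for 48 h before viability read; nearly all actives have a fitted effect of over 60% in size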
How it was run: as §1

[5] = qHTS of pediatric cancer cell lines to identify multiple opportunities for drug repurposing: Confirmatory screen for MG 63 (6-TG R) cells (AID 1347119); further: nearly all actives have a fitted effect of over 55% in size
Description: Drug repurposing or repositioning has been offered as a strategy for drug development in oncology programs. This approach has special potential for childhood cancers and other rare or orphan diseases, where the expected return on new drug development has been a disincentive to pharmaceuticals.
In this project we exploit the poly-pharmacology of drugs to discover new indications via phenotypic screening of a panel of 19 well-characterized cell lines derived from solid tumors seen in children and adolescents. The goal is to identify approved drugs with previously unrecognized anticancer properties that has the potential to reveal new mechanisms and biological processes involved in carcinogenesis or drug resistance. We employed a titration-based paradigm (quantitative high-throughput screening or qHTS), where all compounds were tested at multiple concentrations for their effect on cell viability. Concentration-response curves (CRCs) were derived directly from the primary screen, and both potency and efficacy values were used to identify compounds with robust bioactivity profiles. We screened the NIH Chemical Genomics Center (NCGC) Pharmaceutical Collection (NPC) and Mechanism Interrogation Plate (MIPE) small molecule collections of approved and investigational compounds against these cell lines; and measured metabolically active cells after 48 hours of compound treatment as a proxy for cell viability.
Assay Submitter: Nathalia J. Martinez, National Center for Advancing Translational Sciences, National Institutes of Health, Rockville, MD, USA; email: natalia.martinez@nih.gov
[1] Shen, M et al. Quantitative high-throughput phenotypic screening of pediatric cancer cell lines identifies multiple opportunities for drug repurposing. Oncotarget 2017 Dec 19;9(4):4758-4772. PMID 29435139.
The cells were obtained from University of North Carolina (UNC), Pediatric Preclinical Testing Program (PPT), and Coriell Institute (CI).
qHTS cell viability assay:
Cells were assayed in growth media at a density of 500-1,000 cells/well. Five microliters of cells were dispensed into 1,536-well, white, solid-bottom, TC-treated plates (Greiner Bio One) using a multidrop dispenser and incubated at 37 degrees C, 5% CO2, under a humidified atmosphere for 5 hours. Twenty-three nanoliters of compounds and controls (neutral control DMSO or positive control bortezomib at final concentration of 2.3 µM) were subsequently transferred by Kalypsys pintool. For primary screens, the MIPE collection was tested at 11-point dilutions (final concentrations range from 0.78 nM to 46 µM) and the NPC collection at 8-point dilutions (final concentrations range from 0.59 nM to 46 µM). Compounds tested in follow-up screens were assayed at 11-point dilutions. Cells were incubated for 48 hours, followed by addition of 3 µL of CellTiter-Glo (Promega). After a 15 min incubation at room temperature, samples were analyzed for luminescence intensity using a ViewLux High-throughput CCD imager equipped with clear filters.

[6] = qHTS of pediatric cancer cell lines to identify multiple opportunities for drug repurposing: Confirmatory screen for Rh41 cells (AID 1347123);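 further: 48 h compound exposure; nearly all actives have a fitted effect of over 60% in size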
How it was run: as §1

[7] = qHTS of pediatric cancer cell lines to identify multiple opportunities for drug repurposing: Confirmatory screen for Rh18 cells (AID 1347125); further: nearly all actives have a fitted effect of over 55% in size
How it was run: as §1

[8] = qHTS of pediatric cancer cell lines to identify multiple opportunities for drug repurposing: Confirmatory screen for Rh30 cells (AID 1347126); further: nearly all actives have a fitted effect of over 55% in size
How it was run: as §1

[9] = qHTS of pediatric cancer cell lines to identify multiple opportunities for drug repurposing: Confirmatory screen for Saos-2 cells (AID 1347127); further: nearly all actives have a fitted effect of over 60% in size
How it was run: as §1

[10] = qHTS of pediatric cancer cell lines to identify multiple opportunities for drug repurposing: Confirmatory screen for RD cells (AID 1347124);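 further: cells exposed to compound for 48 h before viability readout; nearly all actives have a fitted effect of over 65% in size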
How it was run: as §1
Potency means the concentration at half of the fitted maximal effect.

Row | Compound | Potency [1] | Potency [2] | Potency [3] | Potency [4] | Potency [5] | Potency [6] | Potency [7] | Potency [8] | Potency [9] | Potency [10]
1 | Cn1cc(C2=C(c3cn(C4CCN(Cc5ccccn5)CC4)c4ccccc34)C(=O)NC2=O)c2ccccc21 | inactive | inactive | inactive | inactive | – | – | – | – | – | –
2 | O=c1[nH]c2ccccc2n1CCCN1CCC(n2c(=O)[nH]c3cc(Cl)ccc32)CC1 | – | – | 13100 nM (active) | – | 6.57 µM (active) | 16500 nM (active) | 9270 nM (active) | 7370 nM (active) | 10.4 µM (active) | –
3 | CC(C)CC(N(C)C)C1(c2ccc(Cl)cc2)CCC1 (configuration not stated) | – | – | – | inactive | – | inactive | 20800 nM (active) | – | – | –
4 | N[C@@H](Cc1ccc(N(CCCl)CCCl)cc1)C(=O)O | inactive | – | 26100 nM (active) | 18.7 µM (active) | 16.5 µM (active) | – | – | – | – | –
5 | COC[C@@H](NC(C)=O)C(=O)NCc1ccccc1 | inactive | – | inactive | inactive | inactive | – | inactive | – | inactive | –
6 | C[C@H]1O[C@@H](O[C@H]2[C@@H](O)C[C@H](O[C@H]3[C@@H](O)C[C@H](O[C@H]4CC[C@@]5(C)[C@H](CC[C@@H]6[C@@H]5CC[C@]5(C)[C@@H](C7=CC(=O)OC7)CC[C@]65O)C4)O[C@@H]3C)O[C@@H]2C)C[C@H](O)[C@@H]1O | – | 165 nM (active) | – | 0.148 µM (active) | 0.0465 µM (active) | 73.7 nM (active) | – | 329 nM (active) | 1.04 µM (active) | 104 nM (active)
7 | C[C@@H]1[C@@H](C(=O)C[C@H]2O[C@@H]3O[C@]4(C)CC[C@@H]5[C@H](C)CC[C@@H]([C@H]2C)[C@@]35OO4)O[C@@H]2O[C@]3(C)CC[C@H]4[C@H](C)CC[C@@H]1[C@@]24OO3 | inactive | – | – | – | – | 928 nM (active) | inactive | 13100 nM (active) | – | 737 nM (active)
8 | Cc1sc2c(c1C)C(c1ccc(Cl)cc1)=N[C@@H](CC(=O)OC(C)(C)C)c1nnc(C)n1-2 | inactive | inactive | – | inactive | – | inactive | – | – | – | –
9 | C[C@@H]1[C@@H](CC(C[C@H]2O[C@@H]3O[C@]4(C)CC[C@@H]5[C@H](C)CC[C@@H]([C@H]2C)[C@@]35OO4)C[S+](=O)([O-])c2ccc(COC(=O)N(C)C)cc2)O[C@@H]2O[C@]3(C)CC[C@H]4[C@H](C)CC[C@@H]1[C@@]24OO3 (some centres not stated) | 13100 nM (active) | – | 233 nM (active) | – | 2.33 µM (active) | 82.7 nM (active) | – | 4650 nM (active) | – | –
10 | C[C@@H]1O[C@@H](O[C@H]2C[C@@H](O)[C@]3(CO)[C@H]4[C@H](O)C[C@]5(C)[C@@H](C6=CC(=O)OC6)CC[C@]5(O)[C@@H]4CC[C@]3(O)C2)[C@H](O)[C@H](O)[C@H]1O | – | 131 nM (active) and 89.1 nM (active) | 92.8 nM (active) | 132 nM (active) and 79.4 nM (active) | 104 nM (active) and 117 nM (active) | 46.5 nM (active) and 39.8 nM (active) | – | 165 nM (active) | 369 nM (active) and 657 nM (active) | 117 nM (active)
11 | C=C(C)[C@H]1Cc2c(ccc3c2O[C@@H]2COc4cc(OC)c(OC)cc4[C@@H]2C3=O)O1 | 117 nM (active) | inactive | 1470 nM (active) | – | 0.0329 µM (active) | – | – | inactive | – | inactive
12 | O=P1(NCCCl)OCCCN1CCCl (configuration not stated) | inactive | inactive | inactive | inactive | inactive | inactive | inactive | inactive | – | inactive
13 | Cn1c(CCCC(=O)O)nc2cc(N(CCCl)CCCl)ccc21 | inactive | – | inactive | inactive | – | – | inactive | – | – | inactive
